# Bioassay records (PubChem)
# In the library only some 6.7% were active in any assay of this set; here they are far more common.
# Pf Dd2 inh: inhibitors of Plasmodium falciparum Dd2 growth; P. falciparum Dd2 growth, SYBR Green, 72 h; hits give low values; activity change, % at 10 µM; actives 2.3% (n = 94,000); AID 1159554; in the data active = activity change below about -80%; inconclusive = no clear call, values can overlap the other calls
# T cruzi growth-1: T. cruzi proliferation inhibition. AID 624255. inhibition, % at 8.34 µM. actives 5.9% (n = 77,000). T. cruzi beta-gal in NIH3T3, GalScreen luminescence, 90 h;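 active = mean inhibition above about 93%, with at least 55% of replicates each passing it, limit read from the data, passing the limit was not always enough; inconclusive = only one of those two conditions holds; inactive = neither condition holds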
# C diff HTS: C. difficile growth inhibition; Clostridium difficile clinical isolate growth, OD600, 24 h; hits give low values; growth activity, negative = inhibition, % at 16 µg/mL (by protocol); actives 0.25% (n = 86,000); AID 1259249;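 active = mean growth activity at or below -80% and every replicate also at or below -80%; inconclusive = mean at or below -80% but some replicate above -80%; inactive = mean growth activity above -80%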;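 note: 0% = DMSO wells and -100% = levofloxacin 16 µg/mL wells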
# T cruzi growth-2: Trypanosoma cruzi proliferation inhibition; shares compounds with T cruzi growth-1; T. cruzi beta-gal in NIH3T3, GalScreen luminescence, 90 h; inhibition, % at 8.35 µM; actives 72% (n = 5,600); AID 651739;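 active = mean replicate inhibition above about 95% and at least 55% of replicates individually reaching it, limit read from the data; inconclusive = only one of the two criteria is met; inactive = neither criterion is met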
# T cruzi growth-3: inhibitors of T. cruzi proliferation; shares compounds with T cruzi growth-1; inhibition, % at 2.09 µM; actives 21% (n = 5,600); AID 651740; T. cruzi beta-gal in NIH3T3, GalScreen luminescence, 90 h;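 active = mean inhibition above about 95%, with at least 55% of replicates also reaching it, limit read from the data; inconclusive = meets just one of the two conditions; inactive = meets neither condition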;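 note: plate controls were neutral control median for no effect and positive control median for full effect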
# NIH3T3 tox: NIH/3T3 (mouse) viability loss. shares compounds with T cruzi growth-1. NIH/3T3 viability, CellTiter-Glo ATP luminescence, 90 h. cytotoxicity (signal decrease), % at 8.35 µM. actives 14% (n = 5,600);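 active = mean signal decrease across replicates above about 35% based on untreated-well scatter, with enough replicates individually passing, limit read from the data; inconclusive = no rule stated though some were filed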;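 note: 0% = median of neutral control wells and 100% = median of positive control wells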
# NIH3T3 tox 2: cytotoxicity in mouse NIH/3T3 fibroblasts | NIH/3T3 viability, CellTiter-Glo ATP luminescence, 90 h | inhibition, % at 24.9 µM | actives 56% (n = 5,600) | shares compounds with T cruzi growth-1;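 active = mean loss of cell viability signal at or above a set limit, and enough replicates individually reaching it; inconclusive = meets only the mean limit or only the replicate share; inactive = meets neither condition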;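 note: 0% = median of neutral control wells and 100% = median of positive control wells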
# * hit, by the source's call; ? = inconclusive; · = no result given.
SMILES,Pf Dd2 inh,T cruzi growth-1,C diff HTS,T cruzi growth-2,T cruzi growth-3,NIH3T3 tox,NIH3T3 tox 2
COc1ccc(S(=O)(=O)N(C)C[C@@H]2OCCCC[C@H](C)Oc3ccc(NS(C)(=O)=O)cc3C(=O)N([C@H](C)CO)C[C@H]2C)cc1,-34,-1,9,·,·,·,·
COc1ccc(NC(=O)Nc2ccc3c(c2)C(=O)N([C@H](C)CO)C[C@H](C)[C@@H](CN(C)Cc2ccc4c(c2)OCO4)OCCCC[C@H](C)O3)cc1,-62,?,17,105*,57,23,30
Cc1noc(C)c1S(=O)(=O)Nc1ccc2c(c1)C(=O)N([C@@H](C)CO)C[C@@H](C)[C@H](CN(C)Cc1ccc3c(c1)OCO3)OCCCC[C@H](C)O2,-70,61,10,·,·,·,·
C[C@@H]1CN([C@@H](C)CO)C(=O)c2cccc(NC(=O)CCCCCC(=O)Nc3ccccc3N)c2O[C@H]1CN(C)S(=O)(=O)c1ccc(F)cc1,-76,·,-5,·,·,·,·
O=C(Nc1cccc(F)c1)N1CCCCN2[C@H](C1)[C@@H](c1ccc(C#CC3CC3)cc1)[C@@H]2CO,5,85,47,·,·,·,·
C[C@@H]1CN([C@@H](C)CO)S(=O)(=O)c2ccc(C#Cc3ccc(F)cc3)cc2O[C@H]1CN(C)C(=O)NC1CCCCC1,-41,84,-1,·,·,·,·
C[C@H]1CN([C@@H](C)CO)C(=O)c2cccc(NS(=O)(=O)c3cn(C)cn3)c2O[C@@H]1CN(C)Cc1ccncc1,0,·,4,·,·,·,·
COc1ccc(S(=O)(=O)N(C)C[C@H]2OCCCC[C@@H](C)Oc3ccc(NS(=O)(=O)c4ccccc4)cc3C(=O)N([C@@H](C)CO)C[C@H]2C)cc1,·,107*,-9,?,43,-6,3
COc1ccccc1C#Cc1ccc2c(c1)[C@@H]1[C@@H](CCN1C(=O)c1ccccc1)[C@H](CO)N2,-53,·,15,·,·,·,·
COc1ccc(NC(=O)Nc2ccc3c(c2)C(=O)N([C@H](C)CO)C[C@H](C)[C@H](CN(C)C(=O)Nc2ccc(C(F)(F)F)cc2)OCCCC[C@H](C)O3)cc1,26,?,-6,109*,99*,5,7
COc1ccc(-c2ccccc2[C@@H]2[C@H](C#N)N(C(=O)C3CCCC3)[C@H]2CO)cc1,13,·,6,·,·,·,·
C[C@H](CO)N1C[C@H](C)[C@H](CN(C)Cc2ccc(Cl)c(Cl)c2)OCCCC[C@H](C)Oc2ccc(NC(=O)c3ccccc3)cc2C1=O,9,·,26,·,·,·,·
N#C[C@@H]1[C@H](c2ccc(C3=CCCCC3)cc2)[C@H](CO)N1C(=O)Nc1ccccc1F,0,102*,-5,110*,59,-5,15
C[C@H](CO)N1C[C@H](C)[C@@H](CN(C)S(C)(=O)=O)Oc2cc(C#CC3CCCC3)ccc2S1(=O)=O,-11,123*,·,102*,36,20,66*
O=C(Nc1cccc(F)c1)N1CCCCN2[C@H](CO)[C@@H](c3ccc(C#CC4CC4)cc3)[C@@H]2C1,-10,110*,61,106*,104*,23,104*
Cc1ccccc1S(=O)(=O)N1CCCCN2[C@@H](CO)[C@@H](c3ccc(-c4ccccc4)cc3)[C@@H]2C1,-75,55,1,·,·,·,·
C[C@H]1CN([C@@H](C)CO)C(=O)c2cccc(NS(=O)(=O)c3ccc(F)cc3)c2O[C@@H]1CN(C)S(=O)(=O)c1cn(C)cn1,-4,-6,-6,·,·,·,·
O=C(C[C@H]1C[C@H]2c3cc(NS(=O)(=O)c4ccccc4)ccc3O[C@H]2[C@@H](CO)O1)N1CCCCC1,-8,39,-3,·,·,·,·
COc1ccc2c3c([nH]c2c1)[C@@H](CO)N(S(C)(=O)=O)CC31CN(C(=O)Nc2ccccc2)C1,8,·,-4,·,·,·,·
CC(C)CC#Cc1ccc([C@@H]2[C@@H](CO)N3CCCCN(S(=O)(=O)c4ccc(F)cc4)C[C@@H]23)cc1,-2,105*,1,108*,72,-3,89*
C[C@@H]1CCCCO[C@@H](CN(C)S(=O)(=O)c2ccc(Cl)cc2)[C@@H](C)CN([C@@H](C)CO)C(=O)c2cc(NS(=O)(=O)c3ccc(Cl)cc3)ccc2O1,-79,79,4,·,·,·,·
C[C@@H]1CCCCO[C@H](CN(C)Cc2ccc(Cl)c(Cl)c2)[C@@H](C)CN([C@H](C)CO)C(=O)c2cc(N(C)C)ccc2O1,-65,86,·,·,·,·,·
CN1C(=O)c2cc(NS(C)(=O)=O)ccc2OC[C@H]2O[C@@H](CC(=O)NC3CCCCC3)CC[C@H]21,·,0,2,·,·,·,·
COc1ccc(S(=O)(=O)N(C)C[C@@H]2Oc3ccc(NS(=O)(=O)c4ccc(F)cc4)cc3CC(=O)N([C@@H](C)CO)C[C@H]2C)cc1,-73,-23,-1,·,·,·,·
CCCNC(=O)N1[C@@H](C#N)[C@H](c2ccc(C#Cc3cccc(F)c3)cc2)[C@@H]1CO,-39,?,-11,99*,43,21,?
SMILES,Pf Dd2 inh,T cruzi growth-1,C diff HTS,T cruzi growth-2,T cruzi growth-3,NIH3T3 tox,NIH3T3 tox 2
CCCC#Cc1ccc2c(c1)O[C@@H](CN(C)C(=O)C1CCC1)[C@@H](C)CN([C@H](C)CO)S2(=O)=O,-31,104*,5,110*,57,2,34*
CCCNC(=O)C[C@H]1C[C@H]2c3cc(NC(=O)COC)ccc3O[C@H]2[C@@H](CO)O1,18,-3,2,·,·,·,·
O=C(C1CCC1)N1C[C@@H]2N[C@H](C1)C2c1ccc(/C=C/c2ccccc2)cc1 (stereo not given in full),-77,·,61,·,·,·,·
O=C(CCN1CCCCC1)NCC[C@H]1CC[C@@H](NC(=O)C2CC2)[C@H](CO)O1,2,·,1,·,·,·,·
O=C(NCCN1CCCCC1)[C@@H]1[C@@H](CO)[C@@H]2Cn3c(cccc3=O)[C@H]1N2C(=O)C1CC1,4,37,3,·,·,·,·
C[C@H](CO)N1C[C@H](C)[C@@H](CN(C)C(=O)Nc2ccc(C(F)(F)F)cc2)OCCCC[C@H](C)Oc2ccc(NC(=O)Nc3cccc4ccccc34)cc2C1=O,-86*,101*,-12,104*,94,9,18
C[C@@H]1CCCCO[C@H](CN(C)C(=O)Cc2ccccc2)[C@@H](C)CN([C@@H](C)CO)C(=O)c2cc(NC(=O)Nc3ccc4c(c3)OCO4)ccc2O1,-84*,?,4,109*,30,-8,-3
C[C@H](CO)N1C[C@H](C)[C@@H](CN(C)C(=O)NC2CCCCC2)Oc2cc(C#Cc3ccc(F)cc3)ccc2S1(=O)=O,-34,87,9,·,·,·,·
C[C@@H]1CCCCO[C@@H](CN(C)C(=O)C2CCCCC2)[C@@H](C)CN([C@H](C)CO)C(=O)c2cc(NC(=O)Nc3cccc4ccccc34)ccc2O1,-72,71,4,·,·,·,·
